The source of these data is PubChem BioAssay (Tox21).

Records with an inconclusive call do not appear. Entries that show only a call come without a potency. The source made the active and inactive calls. Calls follow the shape of the dose curve; as a rule, active = well fitted curve in the direction sought with a large enough effect in the repeat runs; inconclusive = weak or mixed curves; inactive = no such curve, though single readings can be large; an effect the other way counts as inactive or inconclusive.
Potency is read from the fitted curve at half-maximal effect.

The nature of one assay: qHTS assay to identify small molecule antagonists of the retinoid acid receptor (RAR) signaling pathway - cell viability counter screen (AID 1159551). Also: nearly all actives have a fitted effect of over 35% in size. Particulars: C3RL4 cells viability, ATP luminescence (CellTiter-Glo), 6 h; series mostly up to 92.4 µM. The essentials:
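Cells (C3RL4) are plated, incubated overnight, dosed with compound in DMSO, then given retinol at 1 uM final. After 6 h at 37 C, CellTiter-Glo is added and luminescence read following 30 min at room temperature.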
With `CCOC(=O)C1(c2ccccc2)CCN(CCC(C#N)(c2ccccc2)c2ccccc2)CC1`, the Potency entry is “inactive”.

`FC(Cl)(Cl)Cl`: the Potency entry was “inactive”.

In the case of `CC(C)CC(C)(c1ccc(O)cc1)c1ccc(O)cc1`, the Potency entry is “inactive”.

In the case of `CC(=O)Nc1ccc2c(c1)Cc1ccccc1-2`, the Potency entry was “inactive”.

On to `Cc1c(Cl)c(=O)oc2cc(OP(=O)(OCCCl)OCCCl)ccc12`, for which the Potency entry was “inactive”.

On to `CC(C)[C@H](C(=O)OC(C#N)c1cccc(Oc2ccccc2)c1)c1ccc(OC(F)F)cc1` (some centres undefined), for which the Potency result is “inactive”.

For the molecule `CCOC(=O)OC1=C(c2cc(C)ccc2C)C(=O)NC12CCC(OC)CC2` (centres undefined), the Potency entry was “inactive”.

With `C[C@H]1CC[C@@H]2[C@@H](C)[C@H]3[C@H](C[C@H]4[C@@H]5CC=C6CC(O[C@@H]7O[C@H](CO)[C@H](O)[C@H](O[C@@H]8O[C@H](CO)[C@@H](O)[C@H](O)[C@H]8O)[C@H]7O[C@H]7O[C@@H](C)[C@H](O)[C@@H](O)[C@H]7O)CC[C@]6(C)[C@H]5CC[C@]34C)N2C1` (some centres undefined), the Potency is 25.1 µM (active).

As to `Clc1ccc(CCC(Cn2ccnc2)Sc2c(Cl)cccc2Cl)cc1` (centres undefined), the Potency result is “inactive”.

As for `COc1ccc(OC)c(CC(C)N)c1` (centres undefined), the Potency entry was “inactive”.

With `Clc1ccc(-c2ccc(Cl)c(Cl)c2Cl)c(Cl)c1Cl`, the Potency result is “inactive”.

As to `Cn1cc(C2=C(c3cn(C4CCN(Cc5ccccn5)CC4)c4ccccc34)C(=O)NC2=O)c2ccccc21`, the Potency result was “inactive”.

For the molecule `CCN`, the Potency entry was “inactive”.

For `CCCCCCCCCCCCCN1CC(C)OC(C)C1` (centres undefined), the Potency result was “inactive”.

In the case of `N#CCCSCCC#N`, the Potency result was “inactive”.

For the molecule `O=C(O)COc1nc(Cl)c(Cl)cc1Cl`, the Potency entry is “inactive”.

Regarding `O=C1NCN(c2ccccc2)C12CCN(CC1COc3ccccc3O1)CC2` (centres undefined), the Potency result was “inactive”.

For `c1ccc2cc3c(cc2c1)-c1cccc2cccc-3c12`, the Potency entry was “inactive”.

For `CCCN(CC)CC1COC2(CCC(C(C)(C)C)CC2)O1` (centres undefined), the Potency entry was “inactive”.

Turning to `CC(C)(C)OO`, the Potency result is “inactive”.

`ClC1=C(Cl)C2(Cl)C3C(Cl)C=CC3C1(Cl)C2(Cl)Cl` (centres undefined): the Potency result was “inactive”.

Regarding `NNC(=O)c1ccccc1`, the Potency result was “inactive”.

On to `Fc1cccc(Cl)c1CCl`, for which the Potency result was “inactive”.

As for `OC(c1ccc(Cl)cc1)(c1ccc(Cl)cc1)C(Cl)(Cl)Cl`, the Potency result is “inactive”.

Turning to `CN(C)c1ccc(N=Nc2ccccc2)cc1`, the Potency entry was “inactive”.

For `N#CC(Cl)Cl`, the Potency entry was “inactive”.

As for `c1ccc2c(c1)[nH]c1cnccc12`, the Potency entry is “inactive”.

In the case of `Cc1ccc(OP(=O)(Oc2ccccc2)Oc2ccccc2)cc1`, the Potency result was “inactive”.

For `FC(F)(F)c1cccc(C2=CCN(CCc3ccc4ccccc4c3)CC2)c1`, the Potency entry is “inactive”.

As for `BrC(Br)Br`, the Potency result is “inactive”.

Turning to `Cc1cc(C(F)(C(F)(F)F)C(F)(F)F)ccc1NC(=O)c1cccc(I)c1C(=O)NC(C)(C)CS(C)(=O)=O`, the Potency result is “inactive”.

Take `O=[N+]([O-])c1c2ccccc2cc2ccccc12`: the Potency result was “inactive”.

For the molecule `CCCN(CCC)CCc1c[nH]c2ccccc12`, the Potency result was “inactive”.

Consider `CC(C)OS(C)(=O)=O`, for which the Potency entry was “inactive”.

Regarding `N#CNC#N`, the Potency result was “inactive”.

Consider `C[C@@H]1O[C@@H](O[C@H]2C[C@@H](O)[C@]3(CO)[C@H]4[C@H](O)C[C@]5(C)[C@@H](C6=CC(=O)OC6)CC[C@]5(O)[C@@H]4CC[C@]3(O)C2)[C@H](O)[C@H](O)[C@H]1O`, for which the Potency entry was “inactive”.

On to `CCOCn1c(-c2ccc(Cl)cc2)c(C#N)c(Br)c1C(F)(F)F`, for which the Potency result was “inactive”.

A short description of the next assay: qHTS assay to identify small molecule antagonists of the retinoic acid receptor (RAR) signaling pathway (AID 1159552; also: nearly all actives have a fitted effect of over 50% in size). The note with it: C3RL4 RARE luciferase reporter, retinol-stimulated, 6 h; series mostly up to 92.4 µM. Put shortly:
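RARE-luc C3RL4 cells; cpds + 1 uM (final) retinol, 6 hr, 37 C/5% CO2; luciferase reagent, 30 min RT, luminescence readout. Inhibitors of retinol-driven signal scored.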
(In general: qHTS replaces the single test concentration by a dilution series.)
For `CCOC(=O)C1(c2ccccc2)CCN(CCC(C#N)(c2ccccc2)c2ccccc2)CC1`, the Potency entry was “inactive”.

Consider `FC(Cl)(Cl)Cl`, for which the Potency result was “inactive”.

Take `CC(C)CC(C)(c1ccc(O)cc1)c1ccc(O)cc1`: the Potency entry was “inactive”.

With `CC(=O)Nc1ccc2c(c1)Cc1ccccc1-2`, the Potency result was “inactive”.

With `Cc1c(Cl)c(=O)oc2cc(OP(=O)(OCCCl)OCCCl)ccc12`, the Potency result was “inactive”.

For the molecule `CC(C)[C@H](C(=O)OC(C#N)c1cccc(Oc2ccccc2)c1)c1ccc(OC(F)F)cc1` (some centres undefined), the Potency result is “inactive”.

For `CCOC(=O)OC1=C(c2cc(C)ccc2C)C(=O)NC12CCC(OC)CC2` (centres undefined), the Potency was 43.2 µM (active).

Take `C[C@H]1CC[C@@H]2[C@@H](C)[C@H]3[C@H](C[C@H]4[C@@H]5CC=C6CC(O[C@@H]7O[C@H](CO)[C@H](O)[C@H](O[C@@H]8O[C@H](CO)[C@@H](O)[C@H](O)[C@H]8O)[C@H]7O[C@H]7O[C@@H](C)[C@H](O)[C@@H](O)[C@H]7O)CC[C@]6(C)[C@H]5CC[C@]34C)N2C1` (some centres undefined): the Potency is 28.2 µM (active).

For the molecule `Clc1ccc(CCC(Cn2ccnc2)Sc2c(Cl)cccc2Cl)cc1` (centres undefined), the Potency result is “inactive”.

For the molecule `COc1ccc(OC)c(CC(C)N)c1` (centres undefined), the Potency result was “inactive”.

As to `Clc1ccc(-c2ccc(Cl)c(Cl)c2Cl)c(Cl)c1Cl`, the Potency entry is “inactive”.

With `Cn1cc(C2=C(c3cn(C4CCN(Cc5ccccn5)CC4)c4ccccc34)C(=O)NC2=O)c2ccccc21`, the Potency entry was “inactive”.

As to `CCN`, the Potency result was “inactive”.

In the case of `CCCCCCCCCCCCCN1CC(C)OC(C)C1` (centres undefined), the Potency result was “inactive”.

Regarding `N#CCCSCCC#N`, the Potency entry is “inactive”.

On to `O=C(O)COc1nc(Cl)c(Cl)cc1Cl`, for which the Potency entry is “inactive”.

With `O=C1NCN(c2ccccc2)C12CCN(CC1COc3ccccc3O1)CC2` (centres undefined), the Potency result is “inactive”.

For the molecule `c1ccc2cc3c(cc2c1)-c1cccc2cccc-3c12`, the Potency result was “inactive”.

As to `CCCN(CC)CC1COC2(CCC(C(C)(C)C)CC2)O1` (centres undefined), the Potency result was “inactive”.

On to `CC(C)(C)OO`, for which the Potency entry is “inactive”.

For the molecule `ClC1=C(Cl)C2(Cl)C3C(Cl)C=CC3C1(Cl)C2(Cl)Cl` (centres undefined), the Potency result is “inactive”.

For `NNC(=O)c1ccccc1`, the Potency entry was “inactive”.

Consider `Fc1cccc(Cl)c1CCl`, for which the Potency entry was “inactive”.

For the molecule `OC(c1ccc(Cl)cc1)(c1ccc(Cl)cc1)C(Cl)(Cl)Cl`, the Potency result is “inactive”.

In the case of `CN(C)c1ccc(N=Nc2ccccc2)cc1`, the Potency result was “inactive”.

Turning to `N#CC(Cl)Cl`, the Potency entry was “inactive”.

In the case of `c1ccc2c(c1)[nH]c1cnccc12`, the Potency result was “inactive”.

As to `Cc1ccc(OP(=O)(Oc2ccccc2)Oc2ccccc2)cc1`, the Potency result was “inactive”.

For the molecule `FC(F)(F)c1cccc(C2=CCN(CCc3ccc4ccccc4c3)CC2)c1`, the Potency entry is “inactive”.

With `BrC(Br)Br`, the Potency result was “inactive”.

As for `Cc1cc(C(F)(C(F)(F)F)C(F)(F)F)ccc1NC(=O)c1cccc(I)c1C(=O)NC(C)(C)CS(C)(=O)=O`, the Potency result is “inactive”.

`O=[N+]([O-])c1c2ccccc2cc2ccccc12`: the Potency entry was “inactive”.

With `CCCN(CCC)CCc1c[nH]c2ccccc12`, the Potency result was “inactive”.

For `CC(C)OS(C)(=O)=O`, the Potency result was “inactive”.

`N#CNC#N`: the Potency entry was “inactive”.

Turning to `C[C@@H]1O[C@@H](O[C@H]2C[C@@H](O)[C@]3(CO)[C@H]4[C@H](O)C[C@]5(C)[C@@H](C6=CC(=O)OC6)CC[C@]5(O)[C@@H]4CC[C@]3(O)C2)[C@H](O)[C@H](O)[C@H]1O`, the Potency entry is “inactive”.

As to `CCOCn1c(-c2ccc(Cl)cc2)c(C#N)c(Br)c1C(F)(F)F`, the Potency was 3.06 µM (active).
